# High-throughput results deposited in PubChem BioAssay by National Center for Advancing Translational Sciences (NCATS).
# Compounds with a hit are over-represented: about 2.8% of the library has one in this group of screens.
# SNCA expr inhib – SNCA gene expression inhibition; HEK-293 SNCA-luciferase knock-in, luminescence, 24 h; Potency, µM (titrated, usually from 57.2 µM), without a hit: at the top dose activity change, negative = inhibition, hits mostly inhibitors; 140,000 tested, 0.17% active; AID 1671194;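 note: potency is the fitted concentration of half-maximal effect; plate controls were DMSO cells for no effect and cell-free wells for full effect; nearly all actives have a fitted effect of over 45% in size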
# IP6K1 inhibitor – inhibitors of human IP6K1; Q92551; IP6K1 kinase, ADP-Glo luminescence, 2 h; stronger effect = lower value; activity change, % (series mostly up to about 58 µM); 140,000 tested, 0.81% active; in the data active = activity change below about -25%; note: % is set by controls: 0 for no effect and ±100 for the full control effect
# Target sequence (Q92551 whole entry, looked up): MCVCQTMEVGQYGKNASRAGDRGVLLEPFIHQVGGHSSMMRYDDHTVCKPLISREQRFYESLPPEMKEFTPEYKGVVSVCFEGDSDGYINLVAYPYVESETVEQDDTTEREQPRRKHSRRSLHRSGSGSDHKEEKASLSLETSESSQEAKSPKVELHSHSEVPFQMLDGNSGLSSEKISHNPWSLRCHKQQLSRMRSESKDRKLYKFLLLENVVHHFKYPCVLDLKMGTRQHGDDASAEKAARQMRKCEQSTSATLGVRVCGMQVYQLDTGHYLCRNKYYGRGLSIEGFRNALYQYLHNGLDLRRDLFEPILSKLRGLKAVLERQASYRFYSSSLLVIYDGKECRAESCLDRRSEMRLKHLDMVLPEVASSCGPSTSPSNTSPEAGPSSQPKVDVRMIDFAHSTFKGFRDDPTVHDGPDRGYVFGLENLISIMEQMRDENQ
#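 ADP-Glo luminescence measures ADP made by human IP6K1 during a 2 h RT reaction with ATP/IP6 (mix at 1.3 mM/130 uM); top library doses 57.5 and 19.1 uM final.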
# HEK293 viab – reduces viability of HEK-293 SNCA reporter cells; HEK-293-SNCA-luc viability, GF-AFC fluorescence, 24 h; Potency, µM (series often up to 57.1 µM), for the others: at the top dose activity change, negative = cytotoxicity, actives largely listed as cytotoxic; 150,000 tested, 0.12% active; AID 1671193;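 note: potency is the fitted concentration of half-maximal effect; 0% = DMSO-treated cells and -100% = medium-only wells without cells; nearly all actives have a fitted effect of over 30% in size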
#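 HEK-293-SNCA-luc cells (1500/well) plated 24 h, then exposed 24 h to a dilution series; GF-AFC added 30 min at 37C, fluorescence 405/540 nm; normalised to medium-only and DMSO wells, Hill fit.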
# KDM5B inh – KDM5B demethylase inhibition. Q9UGL1. 220,000 tested, 2.6% active. Potency, µM (series often up to 57.7 µM), actives largely listed as inhibitors. KDM5B demethylase, FDH-coupled NADH fluorescence (FDH is formaldehyde dehydrogenase); note: potency is the fitted concentration of half-maximal effect; 0% is about no effect; nearly all actives have a fitted effect of over 70% in size
#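 KDM5BΔAP (200 nM final) in 50 mM HEPES pH 7.5, 0.01% Tween-20 was preincubated 10 min at RT with compound over a concentration range. Substrate mix (H3K4me3 12.5 µM, α-KG 25 µM, Fe²⁺, ascorbate, NAD⁺, FDH) was added, and NADH fluorescence change over 30 min gave dose-response curves.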
# IP6K1 inh cnf – human IP6K1 inhibition, confirmatory | Potency, µM (doses to about 49 µM), inactives show top-dose activity change, negative = inhibition, usual class: inhibitors | 1,200 tested, 13% active | shares compounds with IP6K1 inhibitor | recombinant IP6K1 kinase, ADP-Glo luminescence, 2 h | AID 1645852; note: potency is the fitted concentration of half-maximal effect; % is set by controls: 0 for no effect and ±100 for the full control effect; nearly all actives have a fitted effect of over 65% in size
# * hit, by the source's call; i = inactive; ? = inconclusive; · = no result shown; [ ] = remark or other dose. Unless noted, calls come from the whole dose curve; as a rule, active = well fitted curve in the direction sought with a large enough effect; inconclusive = small, poorly fitted or top-dose-only effect, or another doubt; inactive = no such curve, though single readings can be large; an effect the other way counts as inactive or inconclusive.
SMILES,SNCA expr inhib,IP6K1 inhibitor,HEK293 viab,KDM5B inh,IP6K1 inh cnf
COc1ccc(C(=O)c2ccccc2)c(OS(=O)(=O)c2ccc3oc(=O)ccc3c2)c1,·,·,·,i,·
CCOC(=O)c1ccc(NC(=O)CC2C(=O)N(c3ccc(F)cc3)C(=O)N2Cc2ccc(C)cc2)cc1 (stereo unspecified),?,-29*,-19%,i,?
O=C(O)c1ccccc1Nc1cccc(C(F)(F)F)c1,-11%[25.6 µM],-31*,13%[23.9 µM],·,?
CCN1CCN(c2cc(C)c3cc(NC(=O)c4cccc(C(F)(F)F)c4)ccc3n2)CC1,1%,9,2%,i,·
CNC(=O)[C@@H]1CN(C(=O)c2cc3ccc(OC)cc3[nH]2)C[C@H]1c1n[nH]c(C)n1,0%,3,7%,?,·
Cc1cccc(Oc2nc3c(c(=O)n(C)c(=O)n3C)n2C)c1,11%,-27*,8%,i[11.5 µM],-18%
Cc1ccc([S+](=O)([O-])N2CCCC(N3C(=O)c4c(c(C)nn4-c4ccccc4)C3C)C2)cc1 (stereo unspecified),·,-1,·,·,·
O=C(c1ccc(-c2ccc(CO)cc2)nc1)N1CCC(CCc2ccccc2)CC1,-23%,-4,-20%,i,·
NC(=O)Cc1c[nH]c2ncc(-c3cccc(CO)c3)cc12,-4%[87.6 µM],-27*,3%[87.6 µM],32µM*,?
Cc1cc(C)n(Cc2ccc(C(=O)NN)o2)n1,·,·,·,i,·
COc1cccc(C(=O)N2CCC(c3nc(C4CCOC4)no3)CC2)c1 (stereo unspecified),3%,-37*,7%,?,-13%
Cc1ccc(-c2cc(C(=O)NCCNC(=O)c3ccco3)c3ccccc3n2)c(C)c1,·,·,·,i,·
COc1ccc(S(=O)(=O)N(CC(=O)NC(C)c2ccccc2)c2ccc(C)cc2)cc1OC (stereo unspecified),6%,-33*,2%,i,?
COc1ccc(Cl)cc1-c1nc(C2CC(=O)N(C3CCCCC3)C2)no1 (stereo unspecified),-22%,5,9%,?,·
Cc1cccc2c1NC(=O)C2(c1ccc(O)cc1)c1ccc(O)cc1,·,-26*,-7%,·,1%
CCNc1ncnc2sc3c(c12)CCN(Cc1cccnc1)C3,-20%,-3,2%,?,·
COc1ccc(OC)c(CNS(=O)(=O)c2cc(-c3onc(C)c3C)ccc2C)c1,7%,-46*,3%,i,33%
CC1CCN(C(=O)CC#N)CC1N(C)c1ncnc2[nH]ccc12 (stereo unspecified),·,-8,7%,·,-3%
OCCOCCN1CCN(C(c2ccccc2)c2ccc(Cl)cc2)CC1 (stereo unspecified),-32%[25.6 µM],-31*,-24%[23.9 µM],·,3.7µM*
CN1CCN(c2cc(=O)c3ccnc(-c4ccc(Cl)cc4)c3o2)CC1,6%[87.6 µM],-32*,-5%[87.6 µM],35µM*,?
Cc1ccc(NC(=O)CSc2n[nH]c(-c3ccccc3)n2)cc1C,·,·,·,i,·
O=C(Nc1nc2cccc(-c3ccc(CN4CCS(=O)(=O)CC4)cc3)n2n1)C1CC1,52%,-9,?,·,39%
CC(C)NC(=O)c1nccnc1C(=O)O,·,·,·,i,·
CN1CCCN(C(=O)c2nc3sccn3c2CN2C[C@]3(C)C[C@H]2CC(C)(C)C3)CC1,26%,0,-7%,i,·
COc1ccc(-c2nn(-c3ccccc3C)cc2CN(C)CCN2CCOCC2)cc1F,1%,11,-13%,i,·
SMILES,SNCA expr inhib,IP6K1 inhibitor,HEK293 viab,KDM5B inh,IP6K1 inh cnf
COc1ccc(OC(=O)c2nc(SCc3ccc(C)cc3)ncc2Cl)cc1,6%,-28*,5%,?,-3%
COc1ccc(CN2CCN(c3cc(N(C)C)ncn3)CC2CCO)c(C)c1C (stereo unspecified),21%,-35*,-2%,?,-9%
CCN1C(=O)C2CC3(CCN(C(=O)CC4CCCC4)CC3)CN2C1=O (stereo unspecified),1%,9,-5%,i,·
Cn1nc(C2CCCNC2)c2c(C(=O)NCC(F)(F)F)cc(C3CC3)nc21 (stereo unspecified),15%,4,2%,?,·
C=CCNC(=O)NC(=O)COC(=O)c1c(C)c(CC)nc2ccccc12,·,·,·,i,·
CCN(c1ccccc1)c1nnc(NC(=O)Nc2cccc(Cl)c2C)s1,-12%,-102*,3%,i,-22%
CN1CCN(Cc2nc(C3(O)CCN(C(=O)c4ccccc4F)CC3)cs2)CC1,24%[87.6 µM],2,3%[87.6 µM],i,·
Cc1noc(C)c1[S+](=O)([O-])N1CCCC1C(=O)N1CCC(c2nc3ccncc3[nH]2)CC1 (stereo unspecified),34%,-31*,2%,·,-14%
Cc1cn2nc(C(=O)NCCc3ccccc3)cc2c(N2CCCC2)n1,1%,-15,-9%,i,·
CC(=O)N1CC(CO)C2(CCN(Cc3cccc(C#N)c3)CC2)C1 (stereo unspecified),8%,6,0%,i,·
